Test results taken from PubChem BioAssay (NCI).
This is part of a sample that, as a whole, favours compounds with a hit. Of some 83,000 tested, about 20% had one in any assay.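 Testing used 96-well plates and a 48-hour single-concentration exposure. Example: -40 means 40% of the starting cells died.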 Values without a mark were called inactive. Activity calls are given as the source filed them. How the source made its calls: active means growth percent below 10; inactive means the rest.

test system: NCI-H23 lung; test: NCI-60 one-dose screen, 48 h (100 = growth as untreated, 0 = no growth, -100 = all killed); details: 10 µM unless noted

Q: For `O=C(Nc1ccc2ncnc(Nc3cccc(C(F)(F)F)c3)c2c1)c1cccs1`, which growth is on record?
A: Its growth is 30.2%.

Q: Which growth does the source give for `O=C1[C@@H](OS(=O)(=O)CC(F)(F)F)[C@H](c2ccc(F)cn2)N1c1cc2c3ccccc3ccc2c2ccccc12` here?
A: The growth was 84.5%.

Q: Which growth does the source give for `COc1cc2cc(c1Cl)N(C)C(=O)C[C@H](OC(=O)[C@H](C)N(C)C(=O)CCS)C[C@]1(C)O[C@H]1[C@H](C)[C@@H]1C[C@@](O)(NC(=O)O1)[C@H](OC)/C=C/C=C(\C)C2` here?
A: The growth was 23.2%.

Q: `COc1cc(/C=C/C(=O)c2cccs2)ccc1OCc1ccc(Cl)nc1` was tested. Which growth did it give?
A: The growth was 77.5%.

Q: With `COc1cc(/C=C/C(=O)/C=C/c2cc3ccc(Cl)cc3[nH]c2=O)ccc1O` as the molecule, how does the growth read?
A: Its growth is 61.2%.

Q: For `COc1ccc(/C=C/C(=O)/C=C(/C=C/c2ccc(OC)c(OC)c2)OB(F)F)cc1OC`, which growth is on record?
A: Its growth is 52.3%.

Q: Which growth does the source give for `COc1cc(/C=C/C(=O)/C=C/c2cc3ccc(Cl)cc3n(Cc3ccccc3)c2=O)ccc1O` here?
A: Its growth is -20.6% (active).

Q: For `C=C(C)[C@@H]1CC[C@]2(C(=O)OCCCC[P+](c3ccccc3)(c3ccccc3)c3ccccc3)CC[C@]3(C)[C@H](CC[C@@H]4[C@@]5(C)CC[C@H](OC(=O)C(Cl)Cl)C(C)(C)[C@@H]5CC[C@]43C)[C@@H]12`, which growth is on record?
A: The growth was -16.5% (active).

Q: For `COc1ccc(C(=S)c2cc(OC)c(OC)c(OC)c2)cc1OC(=O)CCl`, which growth is on record?
A: The growth was 31.4%.

Q: How did the growth turn out when `CNCc1cccc2c1OCCOCCOCCN(CCN1CCOCC1)S(=O)(=O)c1ccc(cc1)-c1cnc(N)c(n1)C(=O)N2` was run?
A: Its growth is 42.3%.

Q: `COc1ccc2[nH]c(=O)c(/C=C/C(=O)/C=C/c3ccc(O)c(OC)c3)cc2c1` was tested. Which growth did it give?
A: The growth was 5.43% (active).
